Source: PubChem BioAssay (Sanford-Burnham Center for Chemical Genomics)
The full list was thinned out, with hits kept by preference.
ER stress death – ER stress cell death inhibition; relative survival (cellular ATP), % at 15 µg/mL (by protocol); 48,000 tested, 0.33% active; AID 1010; CSM14.1 thapsigargin ER stress survival, ATP luminescence;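 active = survival measured by cellular ATP above 50% at 15 µg/ml in the first screen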;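 also: cell death triggered by about 15 µM thapsigargin; ATP read 24 h after thapsigargin was added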
Hits are given with their value.

For CC(C)(C)C1CCc2c(sc(NC(=O)c3ccncc3)c2C(N)=O)C1 (configuration not stated) the results were ER stress death inactive.
For O=C1NC(=S)N(c2ccc(Cl)cc2)C(=O)/C1=C/C=C/c1ccccc1 the results were ER stress death inactive.
`COc1ccc(C2CC(=O)C3=C(C2)Nc2ccccc2NC3c2cccnc2)cc1OC` (configuration not stated) gave ER stress death inactive.
O=C(O)C1C2C=CC(O2)C1C(=O)N1CCN(C(c2ccccc2)c2ccccc2)CC1 (configuration not stated) was read as ER stress death inactive.
CCOc1ccc(Nc2nc(-c3c(C)nc4cc(C)ccn34)cs2)cc1 was read as ER stress death 95.7.
O=C(COc1ccc2ccccc2c1)Nc1ccc(Cl)c(Cl)c1 was read as ER stress death inactive.
Screening COc1cccc(CN2CCN(C(=O)C(c3ccccc3)c3ccccc3)CC2)c1OC returned ER stress death inactive.
Screening O=C(c1ccccc1)N1CCN(Cc2cccc(Oc3ccccc3)c2)CC1 returned ER stress death 59.0.
COc1ccc(C(=O)N2CCN(Cc3cccc(C)c3)CC2)cc1 was read as ER stress death inactive.
For CCOc1ccc(-c2nnc(-c3ccc4c(c3)OCO4)o2)cc1 the results were ER stress death inactive.
Screening O=C(CC1SC(=Nc2ccccc2)N(c2ccccc2)C1=O)Nc1ccccc1C(F)(F)F (configuration not stated) returned ER stress death 65.
`CCCC(=O)NNC(=O)c1ccccc1C` gave ER stress death 64.8.
Screening O=C(c1cccs1)N1CCN(Cc2ccc(Cl)cc2)CC1 returned ER stress death inactive.
`COc1ccc(C(=O)N2CCN(Cc3cccc(Cl)c3)CC2)cc1` gave ER stress death inactive.
`O=C1C(=O)N(CC2CCCO2)C(c2ccccc2)/C1=C(/O)c1ccccc1` (configuration not stated) gave ER stress death inactive.
For O=C(NCCNC(=O)c1cccs1)c1cccs1 the results were ER stress death inactive.
For O=C(c1ccc(F)cc1)N1CCN(Cc2cccc(Oc3ccccc3)c2)CC1 the results were ER stress death inactive.
O=C1CC(c2ccccc2)CC2=C1C(c1ccc(O)cc1)Nc1ccc(C(=O)c3ccccc3)cc1N2 (configuration not stated) was read as ER stress death 105.8.
`COc1cc2c(cc1NCc1ccc([N+](=O)[O-])cc1)oc1ccccc12` gave ER stress death inactive.
`CC(C)(C)c1cc(N2C(=O)C(=O)/C(=C(\O)c3ccccc3)C2c2ccc(Br)cc2)no1` (configuration not stated) gave ER stress death inactive.
O=C1CC(c2ccc(Cl)cc2)CC2=C1C(c1ccccc1F)Nc1ccccc1N2 (configuration not stated) was read as ER stress death inactive.
O=C1CCCC2=C1C(c1ccc(O)cc1)Nc1ccc(C(=O)c3ccccc3)cc1N2 (configuration not stated) was read as ER stress death inactive.
`Cc1ccccc1C(=O)Nc1ccc(S(=O)(=O)Nc2ncccn2)cc1` gave ER stress death inactive.
`Cc1cccc(N2CCN(C(=O)c3ccc(Cl)cc3Cl)CC2)c1C` gave ER stress death inactive.
Screening CC(C)CC(=O)N1CCN(Cc2ccc3ccccc3c2)CC1 returned ER stress death inactive.
CCOc1cc(C=O)ccc1OCc1c(F)cccc1Cl was read as ER stress death inactive.
For CC(C)(C)c1ccc(C(=O)Nc2ccc(OC(F)(F)F)cc2)cc1 the results were ER stress death inactive.
`COc1ccc(/C=C2\SC(=S)N(c3ccc(F)cc3)C2=O)cc1OC` gave ER stress death inactive.
Cc1c(N2C(=O)/C(=C3/C(=O)N(CC(N)=O)c4ccccc43)SC2=S)c(=O)n(-c2ccccc2)n1C was read as ER stress death inactive.
COc1ccc(C(=O)N/C(=C\c2ccc(Cl)cc2)C(=O)NCC2CCCO2)cc1 (configuration not stated) was read as ER stress death inactive.
For COc1ccc(OC)c(CN2CCN(C(=O)c3ccc(-c4ccccc4)cc3)CC2)c1 the results were ER stress death 104.1.
